ChEMBL document CHEMBL1961873, “Compounds: GSK PKIS; Assays: Nanosyn kinase panel” (2012)

Assays:
[1] = biological target: Tyrosine-protein kinase CSK (Homo sapiens) (UniProt P41240); details: at 1 µM;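 note: each value is an averaged inhibition reading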
[2] = biological target: T1, Discoidin domain-containing receptor 2 (Homo sapiens) (UniProt Q16832); details: at 0.1 µM
T1 sequence (whole entry): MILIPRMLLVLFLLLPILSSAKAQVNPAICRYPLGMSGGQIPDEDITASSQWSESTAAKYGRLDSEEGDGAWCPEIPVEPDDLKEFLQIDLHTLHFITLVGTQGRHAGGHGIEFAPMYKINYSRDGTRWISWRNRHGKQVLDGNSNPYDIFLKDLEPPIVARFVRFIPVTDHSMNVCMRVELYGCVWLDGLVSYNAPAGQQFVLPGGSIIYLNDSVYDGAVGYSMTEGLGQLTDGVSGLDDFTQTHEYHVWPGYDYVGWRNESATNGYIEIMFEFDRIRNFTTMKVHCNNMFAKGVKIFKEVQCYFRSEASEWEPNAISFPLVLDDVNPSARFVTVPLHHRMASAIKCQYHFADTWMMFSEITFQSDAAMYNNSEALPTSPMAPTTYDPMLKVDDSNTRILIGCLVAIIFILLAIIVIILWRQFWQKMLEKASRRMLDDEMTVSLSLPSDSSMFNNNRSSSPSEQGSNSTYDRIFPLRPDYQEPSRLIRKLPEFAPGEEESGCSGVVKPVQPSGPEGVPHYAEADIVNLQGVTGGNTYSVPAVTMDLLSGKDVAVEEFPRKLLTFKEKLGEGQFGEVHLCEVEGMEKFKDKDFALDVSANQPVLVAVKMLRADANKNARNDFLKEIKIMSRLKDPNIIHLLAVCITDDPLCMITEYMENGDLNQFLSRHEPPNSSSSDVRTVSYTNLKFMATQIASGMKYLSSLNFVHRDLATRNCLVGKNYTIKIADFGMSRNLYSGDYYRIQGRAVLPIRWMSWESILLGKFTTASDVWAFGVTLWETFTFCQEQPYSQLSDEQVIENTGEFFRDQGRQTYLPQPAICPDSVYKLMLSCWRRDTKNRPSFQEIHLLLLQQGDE

[3] = biological target: T1, Discoidin domain-containing receptor 2 (Homo sapiens); details: at 1 µM
[4] = biological target: Epidermal growth factor receptor (Homo sapiens) (UniProt P00533); details: at 0.1 µM
Chain of Epidermal growth factor receptor (Homo sapiens) (P00533 whole entry): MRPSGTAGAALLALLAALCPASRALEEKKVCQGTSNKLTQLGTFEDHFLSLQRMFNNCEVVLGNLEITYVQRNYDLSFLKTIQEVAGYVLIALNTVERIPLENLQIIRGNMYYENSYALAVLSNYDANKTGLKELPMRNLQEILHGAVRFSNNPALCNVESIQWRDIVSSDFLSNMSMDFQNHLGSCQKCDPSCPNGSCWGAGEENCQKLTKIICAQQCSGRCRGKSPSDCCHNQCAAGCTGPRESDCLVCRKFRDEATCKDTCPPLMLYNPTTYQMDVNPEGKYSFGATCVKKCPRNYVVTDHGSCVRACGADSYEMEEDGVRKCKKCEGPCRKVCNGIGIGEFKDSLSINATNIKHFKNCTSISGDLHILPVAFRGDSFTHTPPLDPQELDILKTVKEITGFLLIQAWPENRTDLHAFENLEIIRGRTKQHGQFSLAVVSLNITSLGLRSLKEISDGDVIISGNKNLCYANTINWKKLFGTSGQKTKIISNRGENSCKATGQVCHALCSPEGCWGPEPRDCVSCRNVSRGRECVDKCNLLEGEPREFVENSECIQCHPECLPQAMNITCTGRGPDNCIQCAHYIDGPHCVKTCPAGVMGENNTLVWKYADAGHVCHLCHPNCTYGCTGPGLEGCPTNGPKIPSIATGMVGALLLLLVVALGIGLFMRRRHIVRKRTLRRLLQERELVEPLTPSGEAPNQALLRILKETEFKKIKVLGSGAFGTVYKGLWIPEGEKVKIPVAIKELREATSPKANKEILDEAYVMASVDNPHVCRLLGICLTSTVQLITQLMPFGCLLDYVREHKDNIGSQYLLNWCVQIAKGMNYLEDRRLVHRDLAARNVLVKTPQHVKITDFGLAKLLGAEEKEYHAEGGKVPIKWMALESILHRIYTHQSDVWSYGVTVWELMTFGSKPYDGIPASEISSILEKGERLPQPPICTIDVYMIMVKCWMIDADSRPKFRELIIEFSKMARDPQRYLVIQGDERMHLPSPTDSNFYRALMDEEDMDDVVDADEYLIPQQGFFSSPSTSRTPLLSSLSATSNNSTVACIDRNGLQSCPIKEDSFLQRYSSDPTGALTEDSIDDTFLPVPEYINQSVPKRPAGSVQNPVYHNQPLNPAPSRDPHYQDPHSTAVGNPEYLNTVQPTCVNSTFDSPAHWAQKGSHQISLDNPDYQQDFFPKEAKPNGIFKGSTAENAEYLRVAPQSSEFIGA

[5] = biological target: Epidermal growth factor receptor (Homo sapiens) (UniProt P00533); details: at 1 µM
[6] = tested on: Epidermal growth factor receptor (Homo sapiens), P00533 [L858R]; details: at 0.1 µM
Chain of Epidermal growth factor receptor (Homo sapiens), P00533 [L858R] (P00533 whole entry L858R): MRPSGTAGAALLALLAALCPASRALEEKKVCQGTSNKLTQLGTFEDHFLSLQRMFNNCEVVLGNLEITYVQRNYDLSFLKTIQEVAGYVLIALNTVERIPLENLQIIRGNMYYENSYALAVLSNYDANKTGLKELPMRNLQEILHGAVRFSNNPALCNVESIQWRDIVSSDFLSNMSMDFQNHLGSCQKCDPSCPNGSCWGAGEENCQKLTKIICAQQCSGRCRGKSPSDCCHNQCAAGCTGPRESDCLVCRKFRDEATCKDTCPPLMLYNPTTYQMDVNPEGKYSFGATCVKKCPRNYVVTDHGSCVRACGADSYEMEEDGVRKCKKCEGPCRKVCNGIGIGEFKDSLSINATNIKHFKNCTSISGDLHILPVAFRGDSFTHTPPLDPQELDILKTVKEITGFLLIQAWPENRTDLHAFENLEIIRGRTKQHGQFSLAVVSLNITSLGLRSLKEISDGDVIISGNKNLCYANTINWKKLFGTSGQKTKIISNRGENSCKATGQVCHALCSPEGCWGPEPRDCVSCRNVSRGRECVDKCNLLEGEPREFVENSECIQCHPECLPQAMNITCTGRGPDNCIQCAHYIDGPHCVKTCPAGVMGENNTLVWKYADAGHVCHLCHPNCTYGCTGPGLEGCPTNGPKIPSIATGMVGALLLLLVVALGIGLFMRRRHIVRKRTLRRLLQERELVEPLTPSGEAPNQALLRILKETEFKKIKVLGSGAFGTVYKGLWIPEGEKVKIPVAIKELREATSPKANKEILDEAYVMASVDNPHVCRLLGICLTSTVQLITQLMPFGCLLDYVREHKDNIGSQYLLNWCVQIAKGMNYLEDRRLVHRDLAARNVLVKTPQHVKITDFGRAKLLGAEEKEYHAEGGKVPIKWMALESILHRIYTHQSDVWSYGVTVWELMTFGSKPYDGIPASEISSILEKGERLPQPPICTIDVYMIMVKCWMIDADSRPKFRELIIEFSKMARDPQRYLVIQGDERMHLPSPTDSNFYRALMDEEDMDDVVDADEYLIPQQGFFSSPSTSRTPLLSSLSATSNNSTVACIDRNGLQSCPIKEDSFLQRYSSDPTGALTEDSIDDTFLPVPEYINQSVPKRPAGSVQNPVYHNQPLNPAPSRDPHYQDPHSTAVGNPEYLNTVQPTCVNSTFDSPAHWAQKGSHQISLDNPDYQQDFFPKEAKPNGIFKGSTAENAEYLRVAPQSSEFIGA

[7] = tested on: Epidermal growth factor receptor (Homo sapiens), P00533 [L858R]; details: at 1 µM
[8] = tested on: Epidermal growth factor receptor (Homo sapiens), P00533 [L861Q]; details: at 0.1 µM
[9] = tested on: Epidermal growth factor receptor (Homo sapiens), P00533 [L861Q]; details: at 1 µM
[10] = tested on: Epidermal growth factor receptor (Homo sapiens), P00533 [T790M]; details: at 0.1 µM
[11] = tested on: Epidermal growth factor receptor (Homo sapiens), P00533 [T790M]; details: at 1 µM
[12] = tested on: Epidermal growth factor receptor (Homo sapiens), P00533 [L858R,T790M]; details: at 0.1 µM
Chain of Epidermal growth factor receptor (Homo sapiens), P00533 [L858R,T790M] (P00533 whole entry T790M/L858R, looked up): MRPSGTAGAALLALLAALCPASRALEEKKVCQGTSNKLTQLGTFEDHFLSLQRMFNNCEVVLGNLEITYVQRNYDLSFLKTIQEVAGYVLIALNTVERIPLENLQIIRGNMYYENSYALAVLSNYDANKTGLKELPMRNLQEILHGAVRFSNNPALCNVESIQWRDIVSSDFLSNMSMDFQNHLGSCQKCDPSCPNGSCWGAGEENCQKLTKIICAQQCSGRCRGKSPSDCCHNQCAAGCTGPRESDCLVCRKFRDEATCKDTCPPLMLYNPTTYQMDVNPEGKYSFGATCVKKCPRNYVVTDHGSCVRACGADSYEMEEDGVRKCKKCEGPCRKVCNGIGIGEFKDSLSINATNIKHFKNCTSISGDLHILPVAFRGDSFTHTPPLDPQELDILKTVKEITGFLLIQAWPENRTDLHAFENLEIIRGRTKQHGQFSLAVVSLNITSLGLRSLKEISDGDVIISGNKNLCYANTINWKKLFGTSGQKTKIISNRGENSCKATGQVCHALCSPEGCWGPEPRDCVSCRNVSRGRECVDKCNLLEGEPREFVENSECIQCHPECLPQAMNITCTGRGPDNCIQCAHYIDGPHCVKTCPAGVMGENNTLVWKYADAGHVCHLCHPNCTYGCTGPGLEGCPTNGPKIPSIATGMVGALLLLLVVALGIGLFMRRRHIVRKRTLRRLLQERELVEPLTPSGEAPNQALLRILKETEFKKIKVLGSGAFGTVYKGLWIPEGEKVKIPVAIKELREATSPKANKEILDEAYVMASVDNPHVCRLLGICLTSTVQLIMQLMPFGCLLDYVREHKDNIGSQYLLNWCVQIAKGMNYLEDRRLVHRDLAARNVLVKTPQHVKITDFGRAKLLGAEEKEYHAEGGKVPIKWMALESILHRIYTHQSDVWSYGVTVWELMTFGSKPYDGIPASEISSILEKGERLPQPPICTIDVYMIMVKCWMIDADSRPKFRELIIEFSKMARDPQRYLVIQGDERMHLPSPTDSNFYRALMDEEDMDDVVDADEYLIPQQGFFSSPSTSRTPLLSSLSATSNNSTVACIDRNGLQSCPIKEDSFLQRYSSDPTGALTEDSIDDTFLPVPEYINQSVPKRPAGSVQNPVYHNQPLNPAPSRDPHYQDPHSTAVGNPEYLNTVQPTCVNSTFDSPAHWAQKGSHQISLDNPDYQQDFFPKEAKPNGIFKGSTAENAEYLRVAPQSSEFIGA

[13] = tested on: Epidermal growth factor receptor (Homo sapiens), P00533 [L858R,T790M]; details: at 1 µM
[14] = biological target: Ephrin type-A receptor 2 (Homo sapiens) (UniProt P29317); details: at 0.1 µM
Chain of Ephrin type-A receptor 2 (Homo sapiens) (P29317 whole entry): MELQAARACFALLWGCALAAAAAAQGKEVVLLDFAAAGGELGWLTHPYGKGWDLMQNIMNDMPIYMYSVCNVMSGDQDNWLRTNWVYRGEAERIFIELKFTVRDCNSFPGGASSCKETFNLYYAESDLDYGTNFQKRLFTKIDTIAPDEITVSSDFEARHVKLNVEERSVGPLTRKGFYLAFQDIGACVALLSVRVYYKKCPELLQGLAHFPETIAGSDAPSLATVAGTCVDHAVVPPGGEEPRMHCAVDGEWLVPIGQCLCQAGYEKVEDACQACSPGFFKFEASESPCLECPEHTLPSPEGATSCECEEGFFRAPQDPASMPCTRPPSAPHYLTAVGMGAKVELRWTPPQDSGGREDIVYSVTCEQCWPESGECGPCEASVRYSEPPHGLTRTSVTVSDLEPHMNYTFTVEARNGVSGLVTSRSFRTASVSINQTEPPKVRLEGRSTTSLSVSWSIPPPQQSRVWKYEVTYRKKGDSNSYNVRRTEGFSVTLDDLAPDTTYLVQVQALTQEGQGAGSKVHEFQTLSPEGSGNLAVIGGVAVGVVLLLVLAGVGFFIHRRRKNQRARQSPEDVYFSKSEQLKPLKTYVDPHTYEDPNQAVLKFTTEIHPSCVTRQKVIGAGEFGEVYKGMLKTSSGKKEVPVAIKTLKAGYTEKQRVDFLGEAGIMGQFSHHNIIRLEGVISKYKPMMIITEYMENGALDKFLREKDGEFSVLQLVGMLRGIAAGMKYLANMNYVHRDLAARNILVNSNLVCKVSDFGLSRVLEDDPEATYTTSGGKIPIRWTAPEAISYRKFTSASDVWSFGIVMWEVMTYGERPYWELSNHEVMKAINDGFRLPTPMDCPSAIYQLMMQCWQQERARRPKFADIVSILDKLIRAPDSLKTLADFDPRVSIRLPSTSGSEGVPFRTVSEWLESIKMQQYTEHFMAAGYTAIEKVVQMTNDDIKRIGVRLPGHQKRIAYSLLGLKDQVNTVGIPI

[15] = biological target: Ephrin type-A receptor 2 (Homo sapiens) (UniProt P29317); details: at 1 µM
[16] = biological target: T2, Ephrin type-A receptor 3 (Homo sapiens) (UniProt P29320); details: at 0.1 µM
T2 sequence (whole entry): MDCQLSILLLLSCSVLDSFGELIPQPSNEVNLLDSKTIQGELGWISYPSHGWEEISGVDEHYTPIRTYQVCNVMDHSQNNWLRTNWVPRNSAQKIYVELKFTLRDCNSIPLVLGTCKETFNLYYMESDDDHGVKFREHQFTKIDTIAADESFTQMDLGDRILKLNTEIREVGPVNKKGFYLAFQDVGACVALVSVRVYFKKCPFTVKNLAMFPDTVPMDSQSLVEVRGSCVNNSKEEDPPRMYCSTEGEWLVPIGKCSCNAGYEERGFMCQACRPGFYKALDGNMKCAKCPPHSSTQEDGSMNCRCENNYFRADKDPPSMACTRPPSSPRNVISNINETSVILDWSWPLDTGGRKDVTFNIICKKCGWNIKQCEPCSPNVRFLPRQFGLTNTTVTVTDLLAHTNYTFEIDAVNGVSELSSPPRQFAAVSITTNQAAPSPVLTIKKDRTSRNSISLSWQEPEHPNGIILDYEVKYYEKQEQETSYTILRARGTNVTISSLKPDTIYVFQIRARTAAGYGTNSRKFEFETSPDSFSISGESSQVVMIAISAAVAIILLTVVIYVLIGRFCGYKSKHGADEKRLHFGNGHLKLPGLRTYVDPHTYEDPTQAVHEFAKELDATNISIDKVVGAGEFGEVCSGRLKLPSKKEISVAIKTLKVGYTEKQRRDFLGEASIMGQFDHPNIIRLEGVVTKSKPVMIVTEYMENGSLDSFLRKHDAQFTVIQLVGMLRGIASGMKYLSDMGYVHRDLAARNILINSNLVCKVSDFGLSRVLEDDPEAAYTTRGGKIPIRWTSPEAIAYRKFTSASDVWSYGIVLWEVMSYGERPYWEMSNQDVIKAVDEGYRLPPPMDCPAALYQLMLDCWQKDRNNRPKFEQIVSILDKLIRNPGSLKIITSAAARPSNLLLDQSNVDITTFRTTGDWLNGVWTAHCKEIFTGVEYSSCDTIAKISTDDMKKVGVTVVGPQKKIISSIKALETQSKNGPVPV

[17] = biological target: T2, Ephrin type-A receptor 3 (Homo sapiens); details: at 1 µM
[18] = biological target: Ephrin type-A receptor 4 (Homo sapiens) (UniProt P54764); details: at 0.1 µM
[19] = biological target: Ephrin type-A receptor 4 (Homo sapiens) (UniProt P54764); details: at 1 µM
[20] = biological target: T3, Ephrin type-B receptor 2 (Homo sapiens) (UniProt P29323); details: at 0.1 µM;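 note: reported as mean inhibition of EPHB2, from the GSK PKIS dataset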
T3 sequence (whole entry): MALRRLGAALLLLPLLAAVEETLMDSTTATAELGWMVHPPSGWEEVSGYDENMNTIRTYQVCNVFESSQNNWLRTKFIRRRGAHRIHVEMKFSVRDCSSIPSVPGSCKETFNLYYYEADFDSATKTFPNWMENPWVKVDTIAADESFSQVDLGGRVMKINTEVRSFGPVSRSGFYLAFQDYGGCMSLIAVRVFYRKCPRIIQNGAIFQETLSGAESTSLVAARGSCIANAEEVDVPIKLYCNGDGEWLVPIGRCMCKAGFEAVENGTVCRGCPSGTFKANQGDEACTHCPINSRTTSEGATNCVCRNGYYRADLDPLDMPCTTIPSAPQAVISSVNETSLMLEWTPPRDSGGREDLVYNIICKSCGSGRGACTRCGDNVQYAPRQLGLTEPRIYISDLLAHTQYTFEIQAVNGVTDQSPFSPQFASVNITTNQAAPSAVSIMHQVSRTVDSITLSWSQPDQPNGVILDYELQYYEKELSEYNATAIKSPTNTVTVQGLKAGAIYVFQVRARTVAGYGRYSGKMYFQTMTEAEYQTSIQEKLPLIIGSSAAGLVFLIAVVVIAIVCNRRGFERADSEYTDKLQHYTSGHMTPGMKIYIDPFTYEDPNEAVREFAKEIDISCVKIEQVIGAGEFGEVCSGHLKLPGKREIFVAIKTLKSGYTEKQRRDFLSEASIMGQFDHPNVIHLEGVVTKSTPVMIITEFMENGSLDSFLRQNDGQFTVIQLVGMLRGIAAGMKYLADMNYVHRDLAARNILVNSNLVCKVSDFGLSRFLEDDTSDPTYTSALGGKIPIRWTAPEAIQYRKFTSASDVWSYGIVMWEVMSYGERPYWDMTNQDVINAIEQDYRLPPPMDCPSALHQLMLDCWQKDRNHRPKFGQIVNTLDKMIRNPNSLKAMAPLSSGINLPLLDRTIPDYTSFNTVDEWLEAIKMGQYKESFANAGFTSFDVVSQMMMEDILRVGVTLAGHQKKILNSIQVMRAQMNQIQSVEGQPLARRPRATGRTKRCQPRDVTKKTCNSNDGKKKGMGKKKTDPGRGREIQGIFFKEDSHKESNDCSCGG

Chain of Tyrosine-protein kinase CSK (Homo sapiens) (P41240 2-450 limits assumed): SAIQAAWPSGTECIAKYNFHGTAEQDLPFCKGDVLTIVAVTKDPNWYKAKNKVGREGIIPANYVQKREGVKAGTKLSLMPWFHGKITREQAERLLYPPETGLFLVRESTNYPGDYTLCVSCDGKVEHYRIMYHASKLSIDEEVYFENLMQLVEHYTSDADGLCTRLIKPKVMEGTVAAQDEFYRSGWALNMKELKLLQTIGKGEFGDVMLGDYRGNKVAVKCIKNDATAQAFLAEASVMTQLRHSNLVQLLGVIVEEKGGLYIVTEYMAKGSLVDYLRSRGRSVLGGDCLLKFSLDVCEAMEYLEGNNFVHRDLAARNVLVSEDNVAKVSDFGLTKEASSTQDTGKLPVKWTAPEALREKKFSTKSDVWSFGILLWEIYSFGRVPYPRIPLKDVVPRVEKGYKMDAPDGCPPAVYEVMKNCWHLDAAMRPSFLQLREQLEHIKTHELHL

Compound | inhibition [1] | inhibition [2] | inhibition [3] | inhibition [4] | inhibition [5] | inhibition [6] | inhibition [7] | inhibition [8] | inhibition [9] | inhibition [10] | inhibition [11] | inhibition [12] | inhibition [13] | inhibition [14] | inhibition [15] | inhibition [16] | inhibition [17] | inhibition [18] | inhibition [19] | inhibition [20]
Fc1ccc(-c2ncn(C3CCNCC3)c2-c2ccnc(Oc3ccc(F)c(F)c3)n2)cc1 | 2.38% | 1.67% | 2.09% | -3.12% | -0.79% | 1.05% | 7.57% | 3.65% | 4.21% | 1.53% | 1.67% | 2.65% | 1.47% | -2.47% | -2.72% | -1.56% | 0.81% | 6.95% | 9.68% | 6.59%
C[C@@H](Oc1cc(-n2cnc3ccc(OCC4CCN(C)CC4)cc32)sc1C(N)=O)c1ccccc1Cl | 3.59% | 2.64% | 8.53% | 3.04% | 3.73% | 4.5% | 19.8% | 1.43% | 5.89% | 1.15% | 3.47% | -2.11% | 7.41% | 1.42% | 1.71% | 3.99% | 4.27% | 8.9% | 11.6% | 9.82%
CNC(=O)c1cncc(/C=C/c2c(C)cccc2C)c1 | 24.6% | 7.93% | 36.8% | -2.83% | 5.96% | 7.48% | 41.4% | 1.86% | 8.46% | -0.41% | 0.11% | 0.33% | 1.36% | 8.07% | 44.4% | 2.95% | 16.1% | 25.5% | 80.9% | 23.2%
COc1cccc(/C=N/Nc2ncnc3c2cnn3-c2cccc(OC)c2)c1 | 3.91% | 1.34% | 2.5% | 1.31% | 2.97% | 2.05% | 8.79% | 1.95% | 4.05% | 0.54% | 2.12% | 2.14% | 2.04% | -1.3% | -1.94% | 1.72% | 3.83% | 6.9% | 9.69% | 8.19%
CN(C)CCCNc1nccc(-c2c(-c3ccc(F)cc3)nn3cc(C(F)(F)F)ccc23)n1 | -0.64% | 5.29% | 11.1% | -2.27% | 1.24% | 0.77% | 2.36% | 1.57% | -2.56% | 1.53% | -0.54% | 0.09% | 1.55% | -2.91% | -2.04% | 0.03% | 1.47% | 7% | 9% | 8.88%
NC(=O)Cc1ccccc1Oc1nccc(-c2c(-c3ccc(F)cc3)ncn2C2CCNCC2)n1 | 0.29% | 0.48% | 0.75% | 2.22% | 4.51% | 2.34% | 8.03% | 1.25% | -0.04% | 0.99% | 0.65% | 0.76% | 4.08% | -0.02% | -0.27% | 2.08% | 3.17% | 5.89% | -0.14% | 6.12%
